The results in this text go back to PubChem BioAssay (Tox21).

Values joined by “and” are separate entries in the source; they are usually repeats but may differ in a detail not shown here. Equal values may be shown once. Records with an inconclusive call do not appear. Some compounds were tested as several samples or in several runs, with calls that do not always agree. Active and inactive are the calls of the source. Unless noted, calls come from the whole dose curve; as a rule, active = well fitted curve in the direction sought with a large enough effect in the repeat runs; inconclusive = weak or mixed curves; inactive = no such curve, though single readings can be large; an effect the other way counts as inactive or inconclusive.

Test [1] is described as follows: A CellTox Green Cytotoxicity Assay to monitor cytotoxicity in HEK293 cells - 32 hour (AID 1224881). Note: nearly all actives have a fitted effect of over 40% in size. Note: potency is the fitted concentration of half-maximal effect. The procedure, abridged:
(§1)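 Real-time, in one plate: 600 HEK293 cells/well with dead-cell DNA dye, pinned compound after 5 h, 37 C incubation over 40 h; viable cells give no appreciable fluorescence.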

The nature of test [2]: A CellTox Green Cytotoxicity Assay to monitor cytotoxicity in HepG2 cells - 0 hour (AID 1224882). Note: nearly all actives have a fitted effect of over 35% in size. The gist of the method: (§2)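 Cytotoxicity was tracked as dead-cell DNA fluorescence in HepG2 cells treated with test compounds at 37 C; each time-point value comes from one kinetic series spanning 0, 8, 16, 24, 32 and 40 h.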
Test [3] is described as follows: A CellTox Green Cytotoxicity Assay to monitor cytotoxicity in HepG2 cells - 32 hour (AID 1224883). Note: nearly all actives have a fitted effect of over 50% in size. Note: potency is the fitted concentration of half-maximal effect. The procedure, abridged: as §2
The nature of test [4]: A CellTox Green Cytotoxicity Assay to monitor cytotoxicity in HEK293 cells - 8 hour (AID 1224884). Note: nearly all actives have a fitted effect of over 35% in size. The gist of the method:
as §1

Test [5] can be described thus: qHTS RealTime-Glo MT Cell Viability Assay in HepG2 cells - 16 hour (AID 1224885). Note: nearly all actives have a fitted effect of over 50% in size. Note: potency is the fitted concentration of half-maximal effect. The procedure, abridged: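 Luminescence read-out: viable HepG2 cells reduce a prosubstrate to a NanoLuc substrate, giving a signal proportional to live cell number. Reads taken at 0, 8, 16, 24, 32 and 40 h of compound exposure at 37 C.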
(qHTS replaces the single test concentration by a dilution series.)

Test [6] is described as follows: qHTS RealTime-Glo MT Cell Viability Assay in HEK293 cells - 24 hour (AID 1224886). Note: nearly all actives have a fitted effect of over 50% in size. Note: potency is the fitted concentration of half-maximal effect. The gist of the method: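 Nonlytic real-time viability readout: viable cells convert prosubstrate to NanoLuc substrate, giving luminescence proportional to live cell number. HEK293, 600 cells/well, compound added after 5 h, continuous culture at 37 C.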
The nature of test [7]: A CellTox Green Cytotoxicity Assay to monitor cytotoxicity in HEK293 cells - 16 hour (AID 1224888). Note: nearly all actives have a fitted effect of over 35% in size. The procedure, abridged: as §1
Test [8] in a line: A CellTox Green Cytotoxicity Assay to monitor cytotoxicity in HepG2 cells - 8 hour (AID 1224890). Note: nearly all actives have a fitted effect of over 45% in size. The procedure, abridged: as §2
Test [9] is described as follows: qHTS assay to identify small molecule antagonists of the estrogen receptor alpha (ER-alpha) signaling pathway using the BG1 cell line in the presence of 0.1 nM 17-beta-estradiol - cell viability counter screen (AID 1259241). Note: nearly all actives have a fitted effect of over 40% in size. Note: potency is the fitted concentration of half-maximal effect. The procedure, abridged: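 Estradiol-stimulated (0.1 nM) VM7Luc4E2 cells exposed to compounds 22 hr; viability measured by fluorescence of cleaved CellTiter-Fluor substrate after 30 min.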

Test [10] is described as follows: qHTS assay to identify small molecule antagonists of the androgen receptor (AR) signaling pathway using the MDA cell line in the presence of 0.5 nM R1881 - cell viability counter screen (AID 1259242). Note: nearly all actives have a fitted effect of over 45% in size. Note: potency is the fitted concentration of half-maximal effect. The procedure, abridged:
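Cells seeded at 3,000/well and allowed 5 hr at 37C, 0% CO2 before compound transfer and R1881 (0.5 nM final) addition; 16 hr later, live-cell protease fluorescence indicated cytotoxicity.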

Test [11] is described as follows: qHTS assay to identify small molecule phospholipidosis (PLD) inducers (AID 1259344; active = well fitted curve in the direction sought with a large enough effect; an effect the other way counts as inactive or inconclusive; note: potency is the fitted concentration of half-maximal effect). The procedure, abridged:
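After 4 h attachment on collagen I, HepG2 cells were dosed with compound alongside LipidTOX Red, kept 24 h at 37 C, fixed, and imaged for lamellar phospholipid pits.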

Test [12] in a line: qHTS assay to identify small molecule HDAC inhibitors (AID 1259364).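 Note: wild-type HCT-116 cells with endogenous class I/II HDAC activity; top concentration of the series differs between compounds; nearly all actives have a fitted effect of over 45% in size.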 The gist of the method: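 HCT-116 wt cells, 1,500/well, overnight attach. Compounds (DMSO) 2 h, 37 °C. HDAC-Glo I/II, 30 min RT. Luminescence.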
Test [13] is described as follows: qHTS assay to identify small molecule HDAC inhibitors - cell viability counter screen (AID 1259365). Note: series mostly up to about 92 µM; nearly all actives have a fitted effect of over 50% in size. The procedure, abridged:
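After overnight seeding at 1,500 cells per well, wild-type HCT-116 cultures took up compounds in DMSO for 2hr at 37 C. Viable cell content came from luminescence with CellTiter-Glo.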

Test [14] in a line: qHTS assay to identify small molecule agonists of the sonic hedgehog signaling (Shh) pathway - cell viability counter screen (AID 1259366). Note: nearly all actives have a fitted effect of over 50% in size. Note: potency is the fitted concentration of half-maximal effect. The gist of the method: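 Same-well cytotoxicity read. Gli1-Luc reporter 3T3 cells; compounds 24hr, 37C/5% CO2; CellTiter-Fluor fluorescence.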
Test [15] can be described thus: qHTS assay to identify small molecule antagonists of the sonic hedgehog signaling (Shh) pathway - cell viability counter screen (AID 1259367). Note: nearly all actives have a fitted effect of over 55% in size. Note: potency is the fitted concentration of half-maximal effect. The procedure, abridged:
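Conditioned medium drove Shh signaling in 3T3 Gli1-Luc cells exposed to compounds at 37C and 5% CO2. Viability was determined from CellTiter-Fluor fluorescence, with reagent incubated 1 hr after 23 hr of treatment.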

Test [16] can be described thus: qHTS assay to identify small molecule agonists of the sonic hedgehog signaling (Shh) pathway (AID 1259368; calls by dose curve;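 note: NIH/3T3-derived 3T3Gli1-Luc cells carrying a stable Gli1-driven firefly luciferase reporter; series mostly up to about 92 µM; nearly all actives have a fitted effect of over 15% in size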). The gist of the method: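 Following a 24 hr incubation with DMSO-dissolved compounds at 37 C, 5% CO2, Gli1-Luc NIH/3T3-derived cells received luciferase reagent for 30 min at room temperature prior to luminescence measurement.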
The target in test [17] is Estrogen receptor (Homo sapiens) (UniProt P03372). As to the kind of experiment: qHTS assay to identify small molecule antagonists of the estrogen receptor alpha (ER-alpha) signaling pathway using the BG1 cell line in the presence of 0.1 nM 17-beta-estradiol (AID 1259244). Note: nearly all actives have a fitted effect of over 50% in size. Note: potency is the fitted concentration of half-maximal effect. The procedure, abridged:
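Luciferase signal from VM7Luc4E2 ERE-reporter cells, co-dosed with test compound and 0.1 nM final 17beta-estradiol for 22 h, read with ONE-Glo.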

A short description of test [18]: qHTS RealTime-Glo MT Cell Viability Assay in HEK293 cells - 8 hour (AID 1224887). The gist of the method:
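Kinetic, non-lysing viability readout. Seed HEK293 (600/well) with reagent, incubate 5 h at 37 C/5% CO2, pin 23 nL compound in DMSO, incubate at 37 C, read luminescence at 0, 8, 16, 24, 32, 40 h.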

Chain of Estrogen receptor (Homo sapiens) (P03372 whole entry, looked up): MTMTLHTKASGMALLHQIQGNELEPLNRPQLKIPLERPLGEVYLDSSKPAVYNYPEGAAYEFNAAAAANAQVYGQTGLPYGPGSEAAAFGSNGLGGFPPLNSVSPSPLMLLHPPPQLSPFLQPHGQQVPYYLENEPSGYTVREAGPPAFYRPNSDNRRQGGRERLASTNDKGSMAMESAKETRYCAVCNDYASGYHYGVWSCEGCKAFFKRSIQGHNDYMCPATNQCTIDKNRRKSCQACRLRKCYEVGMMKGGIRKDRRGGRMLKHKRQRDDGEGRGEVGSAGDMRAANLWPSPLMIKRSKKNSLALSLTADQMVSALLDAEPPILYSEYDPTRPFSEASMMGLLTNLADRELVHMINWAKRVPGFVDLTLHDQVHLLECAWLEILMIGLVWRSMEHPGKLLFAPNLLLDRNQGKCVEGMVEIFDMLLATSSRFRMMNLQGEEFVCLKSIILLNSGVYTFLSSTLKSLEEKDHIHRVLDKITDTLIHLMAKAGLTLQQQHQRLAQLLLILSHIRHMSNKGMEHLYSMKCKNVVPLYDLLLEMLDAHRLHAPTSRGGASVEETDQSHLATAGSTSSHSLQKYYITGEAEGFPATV

Regarding `CC(C)c1c(C(=O)Nc2ccccc2)c(-c2ccccc2)c(-c2ccc(F)cc2)n1CC[C@@H](O)C[C@@H](O)CC(=O)O`, the Potency result in test [1], in [2], in [4], in test [5], in test [6] and in [7] was “inactive” each time. For the same molecule, the Potency result in [8], in [9], in test [10], in test [11], in test [12] and in test [13] was “inactive” each time. Moreover, the Potency result in test [14] and in test [15] was “inactive” each time. The Potency in test [3] is 2.98 µM (active) and 10.2 µM (active) and 6.01 µM (active). Also, the call in [16] was inactive.
In the case of `Cn1c(=O)c2c(ncn2C)n(C)c1=O`, the Potency entry in test [1], in [2], in test [3], in test [4], in test [5] and in test [6] was “inactive” each time. Further, the Potency entry in [7], in test [8], in test [10], in test [11], in test [12] and in test [13] was “inactive” each time. Also, the Potency entry in test [14] was “inactive”. The Potency in test [15] was 55.1 µM (active) and inactive. Also, in test [16], the call was inactive.
For the molecule `CN[C@H]1CC[C@@H](c2ccc(Cl)c(Cl)c2)c2ccccc21`, the Potency entry in test [2], in test [9], in [12], in test [14] and in test [15] was “inactive” in each case. In addition, the Potency was 19 µM (active) in test [3], 23.9 µM (active) in [5], 21.3 µM (active) in [6] and 2.82 µM (active) in test [11]. In test [16], the molecule was called inactive.
For the molecule `NC(=O)n1c(O)c(C(=O)c2cccs2)c2cc(Cl)ccc21`, the Potency result in [1], in test [2], in test [3], in test [4], in [5] and in test [6] was “inactive” in each case. For the same molecule, the Potency result in test [7], in test [8], in [11], in test [12] and in test [13] was “inactive” each time. The Potency in test [9] was 16.8 µM (active); in test [17] it was 13.3 µM (active). In test [16], the result was inactive.
`Cc1ccc(S(=O)(=O)O)cc1`: the Potency entry in [1], in test [2], in test [3], in test [4], in test [5] and in test [6] was “inactive” each time. Moreover, the Potency entry in test [7], in [8], in [9], in test [10], in [12] and in [13] was “inactive” throughout. Further, the Potency result in [14] and in [15] was “inactive” throughout. In addition, the molecule was classed as inactive in [16].
Consider `O=CC(=O)c1ccccc1`, for which the Potency entry in test [2], in test [3], in test [4], in test [5], in [6] and in test [7] was “inactive” throughout. Moreover, the Potency result in test [8], in test [9], in test [10], in [17], in [12] and in test [14] was “inactive” throughout. Also, the Potency entry in [15] is “inactive”. In addition, in test [16], the result was inactive.
`Nc1ccc(O)c([N+](=O)[O-])c1`: the Potency result in test [1], in test [2], in test [3], in [4], in test [5] and in [7] was “inactive” in each case. The Potency result in test [8], in test [11] and in [13] was “inactive” in each case. In addition, the Potency in test [14] is 43.3 µM (active); in [15] it was 30.6 µM (active). Moreover, the result in [16] was inactive.
As for `COc1ccc2cc(S(=O)(=O)N[C@H](CC(=O)N[C@H](Cc3ccc(CN4[C@H](C)CCC[C@@H]4C)cc3)C(=O)N(C)C(C)C)c3ccc4c(c3)OCO4)ccc2c1`, the Potency in test [1] is 52 µM (active); in [3], 52 µM (active); in test [5], 52 µM (active); in test [6] it was 41.3 µM (active); in test [18], 46.3 µM (active); in test [9] it was 29 µM (active). The Potency is 46 µM (active) in test [10], 51.6 µM (active) in test [17], 25.8 µM (active) in [14] and 29 µM (active) in test [15]. Also, the Potency result in test [2], in [12] and in test [13] was “inactive” in each case. Moreover, the outcome in [16] was inactive.
As for `CC1(C)S[C@@H]2[C@H](NC(=O)[C@H](N)c3ccccc3)C(=O)N2[C@H]1C(=O)O`, the Potency result in test [1], in [2], in test [3], in [4], in test [7] and in test [8] was “inactive” throughout. The Potency result in [9], in test [10], in test [12], in [13], in test [14] and in test [15] was “inactive” in each case. The outcome in test [16] was inactive.
For `Nc1ccc([N+](=O)[O-])cc1O`, the Potency result in test [1], in [2], in test [3], in [4], in [5] and in test [6] was “inactive” throughout. Besides, the Potency entry in test [7], in test [8], in [17], in test [11] and in [13] was “inactive” in each case. For the same molecule, the values for the Potency in test [9], in test [14] and in test [15] were 61.1 µM (active), 30.6 µM (active) and 24.3 µM (active), respectively. For the same molecule, the call in test [16] was inactive.
With `OC[C@H]1O[C@H](O[C@]2(CCl)O[C@H](CCl)[C@@H](O)[C@@H]2O)[C@H](O)[C@@H](O)[C@H]1Cl`, the Potency entry in test [1], in test [2], in test [3], in [4], in test [5] and in [6] was “inactive” throughout. For the same molecule, the Potency result in test [7], in test [8], in test [9], in [10], in test [12] and in test [13] was “inactive” in each case. The Potency entry in test [14] and in test [15] was “inactive” each time. In addition, in [16], the molecule was classed as inactive.
